In all, about 420,000 compounds went through this assay and about 50,000 (12%) were called active. About 26% were inconclusive and are not listed. This excerpt belongs to a sample that is enriched for actives. A number with no mark means an inactive call. Calls come from the whole dose curve; as a rule, active = well fitted inhibition curve with a large enough effect; inconclusive = small, poorly fitted or top-dose-only effect; inactive = flat fitted curve, though single readings scatter. *1 amine or outer side, *2 acyl side, *3 side chain or, on linkers, in order; H or OH if unused. Where a SMILES comes first, the peptide text is derived from it. Bridges are numbered along the chain shown (N, C = ends). [ ]: non-standard residue; d: D form. The star is where a group is joined. X12 = NC1=N[C@@H]([C@H](N[*:1])C(=O)[*:2])C[C@H](O)N1; ΔAla(Z-3-ureido) = NC(=O)N/C=C(\N)C(=O)O; β3hOrn = NCCC[C@H](N)CC(=O)*; Dap = NC[C@H](N)C(=O)O
Test: qHTS for Inhibitors of human tyrosyl-DNA phosphodiesterase 1 (TDP1): qHTS in cells in presence of CPT; note: nearly all actives have a fitted effect of over 55% in size
Conditions: chicken DT40 Tdp1-/-;hTDP1 cells + 20 nM CPT, ATP luminescence, 48 h; series mostly up to 46.2 µM; activity change, negative = growth inhibition: at the top concentration
How it was run: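 Chicken DT40 Tdp1-/- cells complemented with human TDP1, 400 cells/well, exposed to compounds plus 20 nM camptothecin for at least 48 h at 37 C; viability read as ATP content by CellTiter-Glo luminescence.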
% is set by controls: 0 for no effect and ±100 for the full control effect; potency is the fitted concentration of half-maximal effect.

Structure (SMILES) | activity change, negative = growth inhibition [%] | Potency
Cc1[nH]n(-c2ccccc2)c(=O)c1/C=N/NC(=O)c1ccoc1C | – | 1.46 µM (active)
O=C(Cc1ccc(Br)cc1)NCCN1CCOCC1 | 17.8 | –
Cc1cccc(N(C(=O)c2sc(C)nc2C)C(C(=O)NCC2CCCO2)c2ccccc2)c1 (centres undefined) | -15.4 | –
CCN(CC(=O)Nc1cc(Cl)ccc1C)C(=O)CN1C(=O)NC2(CCCC2)C1=O | 6.84 | –
CSc1ccccc1NC(=O)Cc1ccc(Br)cc1 | -16.6 | –
Cc1ccc(C)c(NC(=O)CCC(=O)N/N=C2/CC(=O)CC(C)(C)C2)c1 | -5.64 | –
Cc1csc(=O)n1CCC(=O)OCC(=O)Nc1ccc(N2CCOCC2)cc1 | 0.597 | –
COc1ccc(Cc2nc(-c3ccccn3)no2)cc1OC | 4.02 | –
CCOc1ccc(-c2ccc(SCC(=O)N3CCOCC3)nn2)cc1 | -7.39 | –
C=CCn1c(=NC(=O)c2cccs2)sc2cc(NC(C)=O)ccc21 | – | 13 µM (active)
CCn1c(COc2cccc(OC)c2)nnc1SCC(=O)N1CCOCC1 | -2.28 | –
COc1ccc(C(=O)N2CCN(c3ccc(C(C)=O)cc3F)CC2)cc1S(=O)(=O)NC1CC1 | -15.7 | –
COc1ccc2oc(N)c(C=O)c(=O)c2c1 | 0.0059 | –
COC(=O)C1[C@H]2SC(C)(C)C(C(=O)OC)N2C(=O)N1Cc1nc2ccccc2s1 (some centres undefined) | -1.96 | –
COc1ccc(C(=O)NC(C)c2nccs2)cc1OC1CCN(C(C)C)CC1 (centres undefined) | -0.147 | –
O=C(COc1ccccc1)Nc1ccc(C(=O)N2CCCC2)cc1 | 1.05 | –
COC(=O)C1C(=O)NCC1c1ccc(OC)cc1 (centres undefined) | -2.03 | –
[O-][n+]1ccc(OCc2ccccc2)cc1 | -4.31 | –
Cc1ccc(S(=O)(=O)N(CC(=O)NCc2ccco2)c2ccccc2C)cc1 | -7.69 | –
NCCC[C@H](N)CC(=O)N[C@H]1CNC(=O)[C@H]([C@H]2C[C@H](O)NC(N)=N2)NC(=O)/C(=C/NC(N)=O)NC(=O)[C@H](CO)NC(=O)[C@H](CO)NC1=O (β3hOrn-[Dap]SS[ΔAla(Z-3-ureido)][X12]; lactam 1-C) | -9.6 | –
COc1ccc(CCn2c(=N)c(C(=O)NCC3CCCO3)cc3c(=O)n4cccc(C)c4nc32)cc1OC (centres undefined) | – | 5.17 µM (active)
Cc1ccc(S(=O)(=O)N(Cc2nc(-c3ccc(Cl)cc3)no2)C2CCCCC2)cc1 | – | 16.4 µM (active)

Structure (SMILES) | activity change, negative = growth inhibition [%] | Potency
COc1ccc(Cc2nc3ccc(C(=O)NCc4ccccc4C)cc3o2)cc1 | – | 20.6 µM (active)
CCCNC(=O)c1cc(C2CCCCN2S(=O)(=O)c2cn(C)cn2)on1 (centres undefined) | -22.3 | –
COc1ccccc1CNC(=O)CCn1c(=O)c2ccccc2n(CC(=O)Nc2ccc(Br)cc2F)c1=O | – | 23.1 µM (active)
Cc1ccc(C(=O)Nc2ccc(NC(=O)c3cccs3)cc2)c(C)c1 | 0.567 | –
CC1CCCCN1C(=S)NCc1ccccc1 (centres undefined) | -3.61 | –
COCC(=O)N1CCCC(C(=O)c2ccc(C(F)(F)F)cc2)C1 (centres undefined) | -21.2 | –
CCOC(=O)C(C)Sc1nc2ccccc2c(=O)n1CC1CCCCC1 (centres undefined) | – | 12.6 µM (active)
CCn1c(CNC(=O)c2ccc(OC)c(OC)c2)nnc1SCC(=O)Nc1ccccc1 | 12.4 | –
CC1CC(=O)N(CC(=O)Nc2cccc(Cl)c2)c2ccccc2S1(=O)=O (centres undefined) | -20.5 | –
COCCN(C(=O)COC(=O)Cc1cccc(OC)c1)c1c(N)n(Cc2ccccc2)c(=O)[nH]c1=O | 0.869 | –
CN1C[C@@H](CO)O[C@@H](n2cnc3c(N4CCN(CCO)CC4)ncnc32)C1 | -0.685 | –
O=S(=O)(Nc1ccc(OC(F)(F)F)cc1)c1cccc2nonc12 | -1.77 | –
COc1cccc(CNC(=O)CCN2C(=S)NC(C)(C)CC2C)c1 (centres undefined) | -8.76 | –
Cc1c(O)cc(O)c2c(=O)c(-c3ccc(O)cc3)coc12 | 0.0845 | –
CC1CC(C)CN(CCCNC(=O)c2csc3c2CCCCC3)C1 (centres undefined) | -30 | –
CCn1cc2nc(SCc3cccc(F)c3)n(CCc3ccccc3)c(=O)c2n1 | – | 16.4 µM (active)
Cc1cccc(-n2c(C)cc(/C=N\NC(=O)c3cccs3)c2C)c1 | – | 18.4 µM (active)
CCN(CC)CCOc1ccc2c(c1)C(=NNC(=O)c1ccccn1)c1cc(OCCN(CC)CC)ccc1-2 | – | 5.17 µM (active)
CCOC(=O)N1CCN(C(=O)c2cn(C)c3ccc(S(=O)(=O)N(CC)CC)cc3c2=O)CC1 | -4.93 | –
Cc1cc(C)c(C)c(S(=O)(=O)N[C@@H](C)C(=O)OC(C)C(=O)NC(N)=O)c1C (some centres undefined) | 1.29 | –
C/C(=N\NC(=O)c1ccc2ccccc2c1)c1cccnc1 | 2.16 | –
Cn1c(=O)c2c(ncn2CCc2ccccc2)n(C)c1=O | 1.78 | –

Structure (SMILES) | activity change, negative = growth inhibition [%] | Potency
Nc1nc(COC(=O)CCC(=O)c2ccc(Cl)cc2)nc(Nc2ccccc2)n1 | -24.3 | –
O=C(NCc1ccco1)c1ccc([N+](=O)[O-])cc1Cl | 3.37 | –
Cn1nnnc1SCC(=O)Nc1nc2ccccc2s1 | 8.1 | –
COc1ccccc1C(=O)Nc1ccc(Nc2ccccc2)cc1 | 22.7 | –
O=C(CSc1ncn[nH]1)NCc1ccc2c(c1)OCO2 | 11.8 | –
COc1ccc2cc(S(=O)(=O)Nc3ccccn3)ccc2c1 | 2.24 | –
Cc1ccc(NC(=S)N/N=C2/CCCc3c(C)cc(C)cc32)cc1 | 4.83 | –
CCOC(=O)N1CCN(C(=O)C(=O)Nc2sc3c(c2C#N)CC(C)(C)OC3)CC1 | -9.35 | –
O=C(Nc1ccccc1)c1nnsc1S(=O)(=O)c1ccc(Cl)cc1 | – | 4.61 µM (active)
COc1cc(/C=C/C(=O)O)cc(S(=O)(=O)Nc2ccccc2SC)c1OC | 1.85 | –
COC(=O)c1c(NC(=O)c2ccccc2F)sc2c1C(C(=O)OC)CC2 (centres undefined) | -29 | –
O=C1NCC(c2ccccc2)(c2ccccc2)C(=O)N1 | 8.39 | –
COc1cccc(-c2cnc(OC(C)(C)C)nc2OC(C)(C)C)c1 | 0.304 | –
O=C(Nc1ccc(F)cc1)c1cc2c(s1)CCCC2 | -27.3 | –
c1ccc(CCn2nnnc2CN2CCN(C3CCCC3)CC2)cc1 | -0.628 | –
CN(C)c1ccc(-c2nc(NCCN3CCOCC3)c3ccccc3n2)cc1 | – | 5.8 µM (active)
CSc1ccccc1NC(=O)CN(C)CC(=O)Nc1cccc(Br)c1 | -15.4 | –
O=C(NCc1ccccc1Cl)C1CCCN1S(=O)(=O)c1ccc(F)cc1 (centres undefined) | -27.9 | –
Cc1ccccc1CSCCNC(=O)c1ccc(N(C)S(=O)(=O)c2ccccc2)cc1 | – | 18.4 µM (active)
CS(=O)(=O)N1CCN=C1SCc1ccc(F)cc1 | 19.6 | –
